Assay outcomes deposited in PubChem by Center for Chemical Genomics, University of Michigan.
Dicer inh = inhibitors of Dicer pre-microRNA processing, primary screen, biochemical, cat-ELCCA, chemiluminescence | Endoribonuclease Dicer (Homo sapiens), Q9UPY3 | cat-ELCCA pre-miR-21 Dicer processing; active compounds read high | z-score at 25 µM | actives 6% (n = 47,000); in the data active means z-score above about 3, passing the limit was not always enough;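 further: plate controls were vehicle for no effect and no enzyme for full effect; higher signal means more uncleaved substrate so more Dicer inhibition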
An asterisk follows results filed as active. Shown is part of a subset that was picked to be rich in hits.

SMILES	Dicer inh
O=C(O)[C@H]1CCCC[C@H]1C(=O)Nc1ccc(S(=O)(=O)N2CCCC2)cc1	-0.06
O=C(CSC(=S)N1CCOCC1)c1ccc(Cl)cc1	-1.3
CSc1ccc(C=C2C(=O)OC(C)(C)OC2=O)s1	0.88
O=C(Nc1ccccc1)Nc1ccc2ncccc2c1	-0.97
Cc1ccc(-c2cn3c4ccccc4nc3n2CCN2CCOCC2)cc1	2.2
CC(Sc1ncccc1[N+](=O)[O-])C(=O)O (stereo not drawn)	0.1
Cc1cc(C)n2ncc(-c3ccccc3)c2n1	2.7
O=C1CCCc2c1cc(C(=O)O)c(=O)n2-c1ccccc1	3.7*
CCOC(=O)c1cn(Cc2ccccc2)c2cc(C)nn2c1=O	-0.01
CN(C)c1ccc(C(=O)c2ccccc2C(=O)O)c(O)c1	3.2*
COc1ccccc1OCCSc1nc(C)cc(C)n1	1.3
CC1(C)S[C@H](CNC(=O)Cc2ccccc2)N[C@H]1C(=O)O	4*
c1ccc(NCc2ccc3c(c2)OCO3)cc1	1.4
Cc1nc(-c2coc3c(C)c(O)c(CN(C)C)cc3c2=O)cs1	-0.18
Cn1nnnc1SCC(=O)N1CCN(S(=O)(=O)c2ccccc2)C1	0.44
COc1ccc(C2C3CCc4ccccc4C3=NN2CCOC(=O)C2CC2)cc1 (stereo not drawn)	4.8*
O=C1C2C(c3ccccc3)OC3(C(=O)c4ccccc4C3=O)C2C(=O)N1c1ccccc1 (stereo not drawn)	0.05
C=CCn1c(SCC)nc2c(c1=O)C1(CCCC1)Cc1ccccc1-2	-3.6
Cc1ccc(S(=O)(=O)NCC(Sc2nnc3nc(C)cc(C)n23)c2ccccc2)cc1 (stereo not drawn)	3.5*
Cc1ccccc1-c1nc(NC(=O)CSc2nnc3ccccn23)ns1	3.5*
FC(F)(F)c1cccc(-c2nnc(SCc3ccc(Cl)cc3)o2)n1	-0.6
CCc1cccc(CC)c1Nc1nc2c(Cl)c(Cl)ccc2s1	2.8
CC(N/C=C(\C#N)c1nn[nH]n1)C(C)(C)C (stereo not drawn)	0.2
COc1cc(/C=N/Nc2ccccc2)ccc1OC(=O)c1ccccc1	0.46
Cc1ccsc1/C=C/c1noc(-c2ccccc2O)n1	3.3*
SMILES	Dicer inh
CCOC(=O)C(NCCOC)(NC(=O)c1ccccc1Cl)C(F)(F)F (stereo not drawn)	4.6*
CC(=O)Nc1nc(C)c(-c2csc(Nc3ccccn3)n2)s1	-0.82
CCOc1ccc(S(=O)(=O)Nc2cnc3ccccc3c2)cc1	-2.8
CCOC(=O)C1CCCN(S(=O)(=O)c2ccc(F)c(Cl)c2)C1 (stereo not drawn)	-1.1
COc1ccccc1C1C(C(=O)OC(C)C)=C(C)Nc2nnnn21 (stereo not drawn)	3.2*
CN(C)CCCN1C(=O)C(=O)/C(=C(/O)c2ccc(S(=O)(=O)N(C)C)cc2)C1c1ccco1 (stereo not drawn)	2.4
N#Cc1c(-c2cccs2)nn(-c2ccc([N+](=O)[O-])cc2)c1N	2.4
Cc1nn2c3c(cnc2c1-c1ccc(F)cc1)C(=O)CC(C)C3 (stereo not drawn)	-0.22
COC(=O)CSC1=C(C#N)C(=O)NC(c2ccc(OC)c(OC)c2)S1 (stereo not drawn)	1.3
O=C(NCC1CCCO1)c1ccc(COc2ccc(F)cc2)o1 (stereo not drawn)	2.9
CCOC(=O)c1cc(C)ccc1NC(=O)c1ccc(Cl)cc1	-0.46
CCS(=O)(=O)n1nc(-c2ccc(Cl)cc2)nc1SC	2.7
COC(=O)CSc1nnc(-c2ccc(OC)cc2)o1	0.66
O=C(Nc1ccccc1)OCc1cc(-c2ccc(Cl)cc2)oc1C(F)(F)F	-0.44
Cc1ccc(CSc2ccc(C(F)(F)F)cn2)cc1	-1.5
Cc1cc(C)c2c(n1)sc1c(=O)oc(C)nc12	4.9*
CC(C)n1c(C(F)(F)F)nc2cc(C(=O)O)ccc21	-1.6
Nc1nc(-c2cccc3ccccc23)cs1	0.36
O=S(=O)(c1cc(Cl)sc1Cl)N1CCN(CCc2ccccc2)CC1	0.1
Cc1ccc(N2N=C(N)CC2=O)cc1	2.4
CCn1c(NCc2cc(OC)ccc2OC)nc2ccccc21	2.8
Cn1c(=O)c2c(nc(NCC3CCCO3)n2Cc2ccc(Br)cc2)n(C)c1=O (stereo not drawn)	-0.31
CN1C(C(=O)c2ccccc2)=C(OC(=O)c2ccc(Br)cc2)c2ccccc2S1(=O)=O	-3.1
FC(F)(F)c1cc(-n2cccc2)cc(C(F)(F)F)c1	1.7
CC(C)CN(CC(C)C)CN1C(=O)c2ccccc2C1=O	-1.4
SMILES	Dicer inh
C=CCN1C(=O)C(O)(CC(=O)c2cccc(N)c2)c2ccccc21 (stereo not drawn)	-1.2
Cc1cc(C)cc(N2C(=O)CSC2=S)c1	0.46
CC(=O)N/C(=C\c1ccccc1Br)C(=O)O	-1.3
CC(=O)N1CCc2cc(Br)cc([N+](=O)[O-])c21	-1.1
CCOC(=O)C(Nc1ccc(Cl)cc1)C(=O)OCC	0.62
COCCCN1CN=C(SCc2ccc(Cl)cc2Cl)NC1	-2.6
COc1nc(N)nc(-c2csc(C)n2)n1	17
COc1cccc(C(=O)NCCN2CCN(c3ccc(Cl)cc3)CC2)c1	3.9*
CC1CC2(C)Oc3ccccc3C3OCC1(COC(=O)NC1CCCCC1)C(C)C32 (stereo not drawn)	0.95
Cc1ccc(C(=O)/C(=C/N(C)C)Sc2ccc(C(F)(F)F)cn2)cc1	0.29
N#C/C(=N\OS(=O)(=O)c1cc(C(F)(F)F)cc(C(F)(F)F)c1)S(=O)(=O)c1ccc(Cl)cc1	-1.9
CCOC(=O)C1=C(C)NC2=C(C(=O)CCC2)C1c1ccc(SC)cc1 (stereo not drawn)	0.96
COc1ccc(S(=O)(=O)Nc2ccc3oc(=O)sc3c2)cc1OC	3.4*
Nc1nc(NCc2ccccc2F)nn1-c1ccccc1	0.4
Cc1nccn1CC(=O)N1c2ccccc2Sc2ccccc21	5.5*
CCOC(=O)c1c(NC(=O)Nc2ccccc2)sc2c1CCC(C)C2 (stereo not drawn)	1.9
CCc1cccc(C)c1NC(=O)NC1CCN(c2ncc(C(F)(F)F)cc2Cl)CC1	-1.2
S=C(NCc1cccnc1)c1ccccc1	-0.17
CC(CC(=O)O/N=C(\N)c1ccc(C(F)(F)F)cc1)S(=O)(=O)c1ccc(Cl)cc1 (stereo not drawn)	-2
NC(Cc1c[nH]c2ccccc12)C(=O)O (stereo not drawn)	2.3
Cc1ccc(C)c(-c2csc(N)n2)c1	3.6*
COC(=O)C1C2C=CC3(CN(Cc4ccccc4)C(=O)C13)O2 (stereo not drawn)	1.7
C=CCOc1ccc(/C(O)=C2/C(=O)C(=O)N(CCOC)C23C(=O)N(C)c2ccccc23)cc1 (stereo not drawn)	-0.06
Cc1c(Cc2ccccc2)c(-n2ccnc2C)n2c(nc3ccccc32)c1C#N	2.2
Cc1cc(=O)[nH]c(SCc2cccc(Oc3ccccc3)c2)n1	-0.26
SMILES	Dicer inh
CC1=C(C(=O)OCCOc2ccccc2)C(c2coc3ccccc3c2=O)C2=C(CC(C)(C)CC2=O)N1 (stereo not drawn)	3.4*
Cn1nccc1NC(=O)CCc1ccccc1	-2.7
COc1ccc(-c2nc3c([nH]2)c(=O)n(C)c(=O)n3C)c(OC)c1	-0.42
CC(C)Oc1ccc(C2(C)NC(=O)NC2=O)cc1 (stereo not drawn)	2.5
COc1ccc(NC(=O)CC(C)(C)CC(=O)O)cc1OC	-2.9
CN(CCCN1c2ccccc2CCc2ccccc21)CC(=O)c1ccc(Cl)cc1	-0.11
CC1(C)CC(=O)C2=C(C1)Nc1nc(-c3cccc(Cl)c3)nn1C2c1ccc2c(c1)OCO2 (stereo not drawn)	2.2
O=C(c1ccco1)c1cn(CCOc2ccc(Cl)cc2)c2ccccc12	-0.39
CCN1C(=O)C2(/C(=C(/O)c3ccc4c(c3)CC(C)O4)C(=O)C(=O)N2CCN(C)C)c2ccccc21 (stereo not drawn)	-1.6
